The structures appear in SMILES notation. Out of some 200,000 compounds screened, about 18,000 (9%) were called active. Many of the other results were omitted from the sample, so actives are more common in it than they were. Values without a mark were called inactive. Cut-off read from the data, not from the text of the source: active = inhibition above about 50%; inactive = the rest.

A short description of the experiment: antileishmanial activity against promastigotes – primary screen (AID 1063).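 Note: promastigotes grown with compound for 44 hours at 28 °C.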 To be noted: Leishmania major promastigotes, resazurin fluorescence viability; at 10 µM; active compounds read high.
By inhibition is commonly meant the relative decrease from the control value, in per cent. Take `Cc1nc(CN2CCN(C(=O)CCc3nnc(Cc4c[nH]c5ccccc45)o3)CC2)cs1`: the inhibition is 0.41%.
The same measure for `CN1CCCN(C(=O)C2CCCCC2)CC1`: 0.8%; for `COc1ccc(N2CCN(C(=O)COc3ccc4c(C)cc(=O)oc4c3)CC2)cc1`: 1.16%.
Next, `CCCNC(=O)CN(Cc1ccccc1F)S(=O)(=O)c1ccc(C)cc1`: 100% (active); `N=c1n(CCc2ccccc2)c2ccccc2n1Cc1ccccc1F`: 97.3% (active); `COc1ccccc1-c1noc(CSc2nc(C)cc(=O)[nH]2)n1`: -6.37%.
The same measure for `O=C(CN1CCOCC1)Nc1ccccc1`: -4.08%; for `CC1(C)CC(=O)C(CC(=O)N2CCC(Cc3ccccc3)CC2)C(=O)C1`: -0.44%; for `O=C(CN1C(=O)/C(=C/c2ccccc2F)Sc2ccccc21)NCc1cccnc1`: 19.2%.
Consider `Cc1ccc2nc(-c3ccc(NC(=O)c4cccnc4)cc3)oc2c1`, for which the inhibition was -5.33%.
Next, `Cc1ccc(Sc2ccncc2S(N)(=O)=O)cc1`: 84.9% (active).
The same measure for `CC(O)CN(Cc1ccc(Cl)cc1)CC(C)O` (stereo not drawn): -7.47%; for `Cc1ccc(-c2csc(SCC(=O)Nc3cc(C)on3)n2)cc1`: -6.88%.
The same measure for `Cc1ccc(-c2cc(=O)c3ccc(F)cc3[nH]2)cc1`: 1.73%; for `CCNC(=O)N1c2ccccc2Sc2ccccc21`: 4.94%.
Regarding `Cc1ccccc1NC(=O)NC1(C(=O)N2CCCC2)CCCCC1`, the inhibition is -6.94%.
The same measure for `O=C(CC1C(=O)NCCN1Cc1ccc(-c2ccccc2)cc1)NCC1CCOCC1` (stereo not drawn): 2.89%; for `Cc1ccc(S(=O)(=O)NNC(=O)Nc2cccc3ccccc23)cc1`: 34.5%.
Next, `CC(C)n1c(SCC(=O)Nc2ccccc2N2CCCCC2)nc2c1c(=O)n(C)c(=O)n2C`: 58.5% (active); `O=S(=O)(c1ccc(-c2ccccc2)cc1)N1CCCC1`: -7.57%; `COc1ccc(/C=N/NC(=O)c2cccc(C(F)(F)F)c2)cc1`: 12%.
Turning to `COc1ccc(/C=C2/SC(=O)N(CCCCCC(=O)Nc3ccccc3C(=O)O)C2=S)cc1`, the inhibition is -8.92%.
The same measure for `COc1ccc(C2CC(c3cccs3)=NN2C(=O)CSc2nncs2)cc1OC` (stereo not drawn): 8.19%.
The same measure for `c1ccc(CSCCc2ccncc2)cc1`: 1.66%; for `COc1ccccc1C(=O)CSc1cccc[n+]1[O-]`: -7.87%; for `CCN(CC)c1ccc2oc(=O)c(C)nc2c1`: 96.6% (active).
In the case of `C(=N\N1CCN(c2ccccn2)CC1)/C1=C(N2CCOCC2)C(=C/c2ccccc2)/CC1`, the inhibition is 15.2%.
Next, `COC(=O)CCC(=O)N1CCCC(CO)(Cc2ccccc2)C1` (stereo not drawn): -4.47%.
In the case of `CC(C)(C)NC(=O)c1ccc(Cn2cc(C(F)(F)F)ccc2=O)cc1`, the inhibition was -0.17%.
The same measure for `CCOC(=O)C1(S(=O)(=O)c2ccccc2)CCN(Cc2ccccc2)CC1`: 1.91%.
Next, `COc1ccc(C(=O)NC2CCN(C(=S)NCCc3ccccc3)CC2)cc1`: -3.89%; `CCN(c1ccccc1)S(=O)(=O)c1ccc(N)cc1`: -4.44%; `CCc1ccccc1NC(=O)CSc1nnc(-c2ccncc2)o1`: -6.71%.
The same measure for `O=S(=O)(Nc1ccc2cn[nH]c2c1)c1ccccc1`: 6.15%.
As to `CCc1ccccc1NC(=O)Cc1cn(C)c2ccccc12`, the inhibition was 1.32%.
The same measure for `COc1cc(C(=O)NCc2ccc(-n3cccc3)cc2)cc(OC)c1OC`: 23%; for `Cc1cccc(NC(=O)CN2C(=O)c3ccccc3C2=O)c1C`: -7.46%; for `O=c1[nH]c2cccnc2n(CCNc2ncc(C(F)(F)F)cc2Cl)c1=O`: -4.9%.
The same measure for `Cc1ccccc1-n1c(SCC(=O)NCc2cccs2)nnc1-c1ccncc1`: 53% (active).
Next, `NC(=O)COc1ccc(C23CC4CC(CC(C4)C2)C3)cc1`: 2.36%; `CC(=O)Cc1nsc(NC(=O)c2ccc(Cl)cc2Cl)n1`: -1.22%.
As for `NS(=O)(=O)c1ccc(CCNC(=O)c2ccc([N+](=O)[O-])cc2[N+](=O)[O-])cc1`, the inhibition was -7.26%.
The same measure for `CN(C)c1ccc(Nc2c3c4c(cccc4n(C)c2=O)C(=O)c2ccccc2-3)cc1`: 59% (active); for `COc1ccc(C2CC(c3ccccc3)=NN2C(=O)CSc2nccc(=O)[nH]2)cc1` (stereo not drawn): -0.2%.
Next, `Cc1ccc2nc(C)cc(N/N=C/c3ccc(F)cc3)c2c1`: 7.72%.
Next, `CN(C)CCOc1cccc(Br)c1`: -3.33%; `C/C(=C\c1ccco1)CN1CCC(N2CCC(C(=O)N3CCOCC3)CC2)CC1`: 77.8% (active); `CCC(=O)Nc1c(S(=O)(=O)c2ccccc2)c2nc3ccccc3nc2n1Cc1ccccc1`: 32.2%.
Turning to `CCn1c(SCC(=O)NCc2ccco2)nnc1-c1ccc(N)cc1`, the inhibition is -3.78%.
Next, `COc1ccc(/C=N/S(=O)(=O)c2ccccc2)cc1OC`: 0.14%; `CCOc1ccc(C(O)Cn2c(=N)n(CCN3CCCCC3)c3ccccc32)cc1` (stereo not drawn): 80.6% (active); `CCOC(=O)Cc1cc(=O)[nH]c(=O)[nH]1`: -1.79%.
In the case of `COc1ccccc1CNC(=O)c1cc(=O)c2ccccc2o1`, the inhibition is 15.9%.
Next, `CCOc1ccc(-c2n[nH]c(=S)n2/N=C/c2cc3c(cc2[N+](=O)[O-])OCO3)cc1`: 52.8% (active); `CC1(C)NC(=O)N(CCOc2cccc(Oc3ccccc3)c2)C1=O`: -11.3%; `O=C(NCc1ccco1)C(=O)c1cn(CC(=O)N2CCCCCC2)c2ccccc12`: 5.44%.
The same measure for `Cc1noc(/C=C/c2ccco2)c1S(=O)(=O)N1CCC(C(=O)N2CCc3ccccc32)CC1`: 66.6% (active); for `NS(=O)(=O)c1ccc(CCNC(=O)c2ccc(Cl)cc2[N+](=O)[O-])cc1`: 6.41%; for `Cc1ccc(C(=O)O)cc1NC(=O)c1ccc(Cn2nc(C)c(Cl)c2C)o1`: -7.15%.
The same measure for `O=[N+]([O-])c1ccccc1NCc1ccccc1Cl`: 12.2%.
On to `COc1ccccc1N1CCN(/N=C\C(Br)=C\c2ccccc2)CC1`, for which the inhibition was -5.39%.
For `CCN(CCCCOC(=O)c1ccc(OC)c(OC)c1)C(C)Cc1ccc(OC)cc1` (stereo not drawn), the inhibition was 100% (active).
Next, `CCOC(=O)C1(Cc2cccc(OC)c2)CCN(C(C)CC(C)(C)O)CC1` (stereo not drawn): -1.48%.

For the origin of these results see PubChem BioAssay AID1063 (University of Pittsburgh Molecular Library Screening Center, 2008).
